LGR2 inh: Drosophila LGR2 receptor signaling inhibition; HEK293 LGR2, CRE-luciferase, bursicon-stimulated, 4 h; inhibition, % at 9.99 µM; hit rate 0.35% among 380,000; AID 720647;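 active means drop in luminescence signal, shown as inhibition above about 50% in the replicate tests, limit read from the data, passing the limit was not always enough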;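 further: agonist challenge used bursicon conditioned medium at about half maximal strength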
KKLEB tox: CF airway cell cytotoxicity counter-screen. KKLEB CF airway cells viability, ATPlite luminescence, overnight; stronger effect = lower value; cells stimulated with P. aeruginosa culture filtrate. activity change (cytotoxicity), % at 5 µM. hit rate 0.36% among 360,000. AID 602141;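 active means corrected activity change at or below -50% at 5 µM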
TWEAK-Fn14 inh: inhibitors of TWEAK-Fn14 interaction signaling; TWEAK-stimulated Fn14 reporter cells, luciferase luminescence, 8 h; inhibition, % at 10 µM; hit rate 2% among 360,000; AID 1159606; in the data active means inhibition above about 50%
iPSC survival up: enhancers of human iPSC single-cell survival | survival enhancement, % at 20 µM | hit rate 0.044% among 360,000 | AID 602274 | hiPSC single-cell survival, ATPlite luminescence; 100% = ROCK inhibitor wells, 0% = DMSO; in the data active means survival enhancement above about 18%;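 further: cells exposed to compounds for 16 hours before the ATP read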
HIF-2a block: inhibitors of HIF-2a. 786-0 RCC cells HIF-2a reporter, luciferase luminescence, overnight. inhibition, % at 18.8 µM. hit rate 0.72% among 360,000. AID 624352;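 active means inhibition of the luminescence signal of 40% or more relative to plate controls, in a single-dose primary screen at 18.75 µM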
CF NFkB block: blocks PAF-induced NF-kB reporter in cystic fibrosis cells | hit rate 0.86% among 360,000 | inhibition, % at 5 µM | KKLEB NF-kB-GFP reporter, GFP fluorescence overnight;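 active means at least 50% inhibition at 5 µM, scaled per plate between neutral and stimulator controls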;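 further: PAF is a Pseudomonas aeruginosa culture filtrate used as stimulus; plate controls were PAF-stimulated DMSO wells for no effect and unstimulated DMSO wells for full effect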
Numbers without * were called inactive; x = not tested or not shown. Shown are actives, neighbours in structure and some others; about 2.3% of the full set was active somewhere.

SMILES	LGR2 inh	KKLEB tox	TWEAK-Fn14 inh	iPSC survival up	HIF-2a block	CF NFkB block
Cc1cc(C(=O)Nc2cccc3c2O[C@@H](CN(C)S(=O)(=O)c2c(C)noc2C)[C@@H](C)CN([C@H](C)CO)C3=O)n(C)n1	6	x	x	x	x	x
COc1ccc(NC(=O)N(C)C[C@@H]2OCCCC[C@@H](C)Oc3ccc(NC(=O)Nc4ccccc4)cc3C(=O)N([C@H](C)CO)C[C@@H]2C)cc1	6	x	x	x	x	x
C[C@@H]1CCCCO[C@H](CN(C)Cc2ccc(C(=O)O)cc2)[C@@H](C)CN([C@@H](C)CO)C(=O)c2cc(NC(=O)C3CCCCC3)ccc2O1	8	x	x	x	x	x
COc1ccccc1-c1nc(-c2ccccn2)no1	78*	-29	96*	-6	43*	-27
COC(=O)c1cc2ccccc2c(=O)s1	x	-1	85*	-2	-6	-16
C[C@@H]1CN([C@H](C)CO)C(=O)Cc2cc(NS(=O)(=O)c3ccc(F)cc3)ccc2O[C@H]1CN(C)C(=O)Nc1ccc2c(c1)OCO2	-7	x	x	x	x	x
OC(CNCC(c1ccc(Cl)cc1Cl)c1c[nH]c2ccccc12)c1ccccc1 (configuration not stated)	102*	-17	74*	0	17	19
C[C@H](O)C#Cc1ccc2c(c1)O[C@@H](CN(C)CC1CCOCC1)[C@@H](C)CN([C@H](C)CO)S2(=O)=O	-6	x	x	x	x	x
CN1C(=O)c2cc(NS(=O)(=O)c3ccccc3Cl)ccc2OC[C@H]2O[C@H](CC(=O)O)CC[C@@H]21	-2	x	x	x	x	x
Cc1ccc(NC(=O)Cc2ccc(Cl)c(Cl)c2)cc1S(=O)(=O)N(C)C	1	-25	45	0	-8	9
CNC[C@H](CC1CCCCC1)NC[C@H](CO)NCC1(c2ccccc2)CC1	10	-11	-2	-2	3	-8
Cc1ccccc1Oc1cc(NC(=O)CCCn2nc(C)c([N+](=O)[O-])c2C)cc([N+](=O)[O-])c1	-4	-12	63*	-1	8	8
Cc1cc(C)n(-c2nc(Nc3ccccc3)nc(-n3nc(C)cc3C)n2)n1	7	13	6	-2	-2	-9
COC(=O)/C=c1\sc2ncnn2c1=O	4	4	74*	0	7	8
COC(=O)[C@H]1[C@H](CO)[C@H]2Cn3c(ccc(/C=C/c4ccccc4)c3=O)[C@H]2N1C(=O)C1CCCC1	1	x	x	x	x	x
C/C(=N\NC(=O)C(c1ccccc1)c1ccccc1)c1ccc(O)cc1	-4	5	4	0	18	0
Cc1ccc(C)c(OCCn2cc(C(=O)O)c3ccccc32)c1	-13	-3	16	0	16	-2
CCOc1ccc(OCC(=O)N(CCC2=CCCCC2)c2c(N)n(Cc3ccccc3)c(=O)[nH]c2=O)cc1	27	-62*	20	1	4	72*
CCn1c(SCC(=O)N2CCCc3ccccc32)nc2c1c(=O)n(C)c(=O)n2C	x	1	8	0	13	8
COc1ccc2c(c1)CC/C(=C/c1ccccn1)C2=O	15	-3	40	0	-195	10
CCCCN1C(C)=CC(=C2C(=O)c3ccccc3C2=O)C=C1C	60*	-23	53*	-2	-55	7
COc1ccc(NC(=O)C2Cc3c(-c4ccccc4Oc4ccccc4)ccnc3O2)cc1OC (configuration not stated)	30	12	63*	2	11	5
O=C1C2Sc3[nH]c(=O)sc3C(c3ccccc3)C2C(=O)N1c1ccccc1 (configuration not stated)	-9	1	89*	2	12	6
COC(=O)c1onc(-c2c(Cl)cccc2Cl)c1C(=O)OC	9	-4	-25	0	21	-8
O=C(NCC1CCCO1)c1cc2ccccc2nc1Cl (configuration not stated)	-10	0	22	0	-41	0
SMILES	LGR2 inh	KKLEB tox	TWEAK-Fn14 inh	iPSC survival up	HIF-2a block	CF NFkB block
Cc1nc2cc(N3CCN(C)CC3)c(NC(=O)Cc3ccccc3)cc2c(=O)n1Cc1ccccc1	x	-5	87*	0	37	6
CCCNC(=O)N1[C@H](C#N)[C@@H](c2ccccc2-c2ccc(C)cc2)[C@@H]1CO	6	x	x	x	x	x
COc1ccc(NC(=O)N2CCC3(CC2)CN(CC2CC2)[C@H](CO)c2c3c3ccc(OC)cc3n2C)cc1	15	x	x	x	x	x
Cc1cc(C)nc(NC(=O)/C=C/c2ccccc2Cl)n1	x	-4	-25	0	-137	5
O=C(/C=C/c1cccc(Br)c1)c1ccc2c(c1)OCO2	-18	-16	60*	0	-188	-11
COc1cccc(/C=N/NC(=O)c2ccccc2)c1OS(=O)(=O)c1ccccc1	9	0	76*	2	0	-4
CS(=O)(=O)N1CCN(c2ccnc3cc(Cl)ccc23)CC1	3	-2	67*	-2	8	-1

Assay outcomes from PubChem BioAssay.
